From PubChem BioAssay
SENP8 block-1 – human SENP8 protease inhibitors, primary screen, biochemical, fluorescence, Nedd8 protein substrate, uHTS; recombinant SENP8; inhibition, % at 20 µM; 360,000 tested, 0.64% active; in the data active = inhibition mostly above about 40%, no sharp cut-off; inactive = mostly below about 27%
AHR act – AHR activators, primary screen, cell-based, luminescence, luciferase reporter, human; AHR-responsive luciferase reporter cells; activation, % at 5 µM; 320,000 tested, 2.5% active; AID 2796, 2010; in the data active = activation above about 47%;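 also: 0% = vehicle wells and 100% = reference agonist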
Target sequence (P35869 whole entry, looked up): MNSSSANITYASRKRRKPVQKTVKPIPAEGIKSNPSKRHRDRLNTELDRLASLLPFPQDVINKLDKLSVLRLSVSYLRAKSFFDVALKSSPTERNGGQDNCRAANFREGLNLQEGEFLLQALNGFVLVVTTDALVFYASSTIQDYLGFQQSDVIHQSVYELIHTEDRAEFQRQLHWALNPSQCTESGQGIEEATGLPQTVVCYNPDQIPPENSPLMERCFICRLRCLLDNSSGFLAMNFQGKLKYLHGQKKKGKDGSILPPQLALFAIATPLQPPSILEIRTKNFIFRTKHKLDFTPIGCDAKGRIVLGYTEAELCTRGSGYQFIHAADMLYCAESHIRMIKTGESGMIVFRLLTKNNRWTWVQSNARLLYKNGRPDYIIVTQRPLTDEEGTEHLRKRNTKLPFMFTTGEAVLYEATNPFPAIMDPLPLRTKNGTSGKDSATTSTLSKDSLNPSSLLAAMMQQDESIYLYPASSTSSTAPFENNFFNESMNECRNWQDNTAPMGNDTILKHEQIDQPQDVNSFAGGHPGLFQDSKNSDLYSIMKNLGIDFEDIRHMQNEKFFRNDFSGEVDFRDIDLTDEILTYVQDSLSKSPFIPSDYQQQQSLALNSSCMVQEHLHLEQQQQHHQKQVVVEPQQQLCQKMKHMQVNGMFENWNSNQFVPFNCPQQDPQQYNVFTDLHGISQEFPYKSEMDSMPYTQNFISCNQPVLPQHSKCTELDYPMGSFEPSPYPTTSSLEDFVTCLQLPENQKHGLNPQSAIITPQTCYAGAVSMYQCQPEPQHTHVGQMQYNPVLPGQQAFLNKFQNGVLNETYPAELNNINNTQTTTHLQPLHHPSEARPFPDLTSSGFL
SENP7 inh – SENP7 protease inhibitors, primary screen, biochemical, luminescence, uHTS | Sentrin-specific protease 7 (Homo sapiens), Q9BQF6 | recombinant SENP7, Z-RLRGG-aminoluciferin luminescence, 40 min | inhibition, % at 5 µM | 330,000 tested, 1.5% active;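 active = inhibition above about 50% at the single test dose, limit read from the data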;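 also: plate controls were DMSO with enzyme for no effect and no enzyme buffer wells for full effect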
SENP6 inh – SENP6 protease inhibitors, primary screen, biochemical, luminescence, uHTS; 330,000 tested, 1.8% active; inhibition, % at 10 µM; Recombinant SENP6 catalytic domain, aminoluciferin luminescence; AID 2599, 2010; Sentrin-specific protease 6 (Homo sapiens), Q9GZR1;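 active = inhibition above about 50% at the single tested dose, limit read from the data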;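 also: plate controls were DMSO wells with enzyme for no effect and DMSO wells lacking enzyme for full effect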
SENP8 block-2 – SENP8 protease inhibitors, primary screen, biochemical, luminescence; Sentrin-specific protease 8 (Homo sapiens), Q96LD8; purified SENP8, Z-RLRGG-aminoluciferin cleavage; inhibition, % at 10 µM; 330,000 tested, 1.2% active; AID 2540, 2010; in the data active = inhibition above about 50%
EBI2 block – EBI2 receptor antagonists, beta-arrestin recruitment, primary screen, cell-based, luminescence, 7a,25-OHC stimulation, uHTS. inhibition, % at 5 µM. AID 651636, 2012. 7a,25-OHC stimulated. 360,000 tested, 0.81% active. G-protein coupled receptor 183 (Homo sapiens), P32249; in the data active = inhibition above about 38%;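 also: enzyme fragment complementation signal reports receptor beta-arrestin coupling in cells; 0% = agonist plus DMSO wells and 100% = wells without agonist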
SENP8 conf – SENP8 protease inhibitors, retest, confirmation, biochemical, luminescence, single concentration; shares compounds with SENP7 inh; Recombinant SENP8, Z-RLRGG-aminoluciferin luminescence, 60 min; inhibition, % at 12.5 µM; 6,200 tested, 40% active;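 active = mean inhibition across replicates above about 50%, limit read from the data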
SENP6 conf – SENP6 protease inhibitors, confirmation, biochemical, luminescence, single concentration. shares compounds with SENP7 inh. 6,200 tested, 58% active. inhibition, % at 12.5 µM. recombinant SENP6, Z-RLRGG-aminoluciferin luminescence. AID 488915, 2010
SENP7 conf – SENP7 protease inhibitors, retest, confirmation, biochemical, luminescence, single concentration | shares compounds with SENP7 inh | recombinant SENP7, Z-RLRGG-aminoluciferin luminescence, 40 min | inhibition, % at 12.5 µM | 6,200 tested, 69% active
Casp3 select – caspase-3 protease inhibitors, confirmation, selectivity assay for SENP inhibitor project, biochemical, single concentration | 6,200 tested, 60% active | purified caspase-3, Z-DEVD-aminoluciferin luminescence, 60 min | shares compounds with SENP7 inh | inhibition, % at 12.5 µM;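 active = mean inhibition above about 50%, limit read from the data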;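 also: plate controls were enzyme with DMSO for no effect and wells without caspase-3 for full effect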
SENP luc ctr – interferes with luciferase luminescence in SENP counter-screen; shares compounds with SENP7 inh; Pre-incubated SENP8/Z-RLRGG-aminoluciferin, luciferase luminescence interference; inhibition, % at 12.5 µM; 6,200 tested, 39% active; AID 488919;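 active = mean inhibition above about 50% when retested at one dose, limit read from the data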;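 also: plate controls were DMSO wells with completed reaction for no effect and substrate without enzyme for full effect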
* marks the source's active call; other numbers are inactive results; i = inactive; x = no result given. This is a sample that favours compounds with a hit; in the whole collection about 5% have one here.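 The calls were made as follows, unless noted: active = mean inhibition above about 50% in the one-dose retest (limit read from the data); inactive = the rest.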

SMILES	SENP8 block-1	AHR act	SENP7 inh	SENP6 inh	SENP8 block-2	EBI2 block	SENP8 conf	SENP6 conf	SENP7 conf	Casp3 select	SENP luc ctr
CCN(CC(=O)Nc1ccc(NC(C)=O)cc1)C(=O)c1cccc(N2C(=O)c3ccccc3C2=O)c1	8	x	x	x	x	-24	x	x	x	x	x
O=C(NCc1ccc(F)cc1)c1cc(C2CCCN(C(=O)c3ccc4c(c3)CCO4)C2)on1 (stereo unspecified)	11	x	x	x	x	14	x	x	x	x	x
Cc1ccc2nc(-c3ccccc3)c(CC(=O)O)c(C(=O)O)c2c1	-6	4	-2	-20	-4	-8	x	x	x	x	x
Cc1cc(C)n(CCc2nc(-c3ccc(-c4ccccc4)cc3)cs2)n1	4	3	80*	83*	19	-1	27	50	68*	36	21
O=C(Nc1ccsc1C(=O)O)c1cccc(C(F)(F)F)c1	7	9	43	75*	69*	-9	82*	82*	92*	80*	83*
Cc1nc(C)c(-c2csc(Nc3ncccc3C)n2)s1	5	6	59*	67*	61*	8	52*	60*	86*	50	25
COc1ccc(-c2ccc3oc(-c4ccsc4)cc(=O)c3c2)cn1	i	3	70*	0	22	7	17	16	18	15	1
Nc1c(-c2ccc(Cl)cc2)nnn1-c1ccccc1	20	-2	47	51*	19	4	35	30	65*	50*	2
O=C(Cc1cccs1)N/N=C\c1ccc([N+](=O)[O-])s1	29	3	13	34	9	6	x	x	x	x	x
Cc1ccccc1N=C1NC(=O)/C(=C/c2cccn2C)S1	19	1	-6	21	-4	11	x	x	x	x	x
Fc1cccc(-c2cc3nc4c(c(NCc5ccco5)n3n2)CCCC4)c1	-281	9	1	85*	70*	-1	0	14	19	31	46
COc1c(OC(C)=O)ccc(/C=C/c2ccc3cccc(OC)c3n2)c1[N+](=O)[O-]	12	23	-1	29	17	25	x	x	x	x	x
CCCCCCn1c(=O)n2n(c1=O)[C@@H]1CN(S(=O)(=O)c3ccc(C)cc3)C[C@]1(O)[C@@H](OC(=O)NCc1ccc(OC)c(OC)c1)C2	6	x	x	x	x	1	x	x	x	x	x
O=C(COc1ccc(Cl)cc1)Nc1ccc(Cl)cn1	32	-2	12	7	-9	8	x	x	x	x	x
Cc1nonc1OCCCNc1ccc([N+](=O)[O-])cc1Cl	18	-3	0	-16	-7	18	x	x	x	x	x
Cc1cccc(/C(N)=N/OC(=O)c2ccco2)c1	19	-2	91*	92*	84*	2	91*	92*	101*	94*	86*
CCCCN1C2=C(C(=O)CCC2)C(c2ccc(Cl)c(Cl)c2)C2=C1c1ccccc1C2=O (stereo unspecified)	18	9	3	23	-2	5	x	x	x	x	x
N#CC(Cc1ccc(OC(F)F)cc1)c1nc2ccccc2[nH]1 (stereo unspecified)	-22	8	64*	93*	80*	8	92*	91*	100*	88*	91*
COc1ccccc1-c1nc(-c2ccc(Br)cc2)no1	-7	64*	0	71*	70*	31	0	11	22	10	7
